The results in this text go back to PubChem BioAssay.

Unmarked numbers belong to inactive results. Calls of active or inactive are those of the source.

The assay in a line: S. cerevisiae growth modulation with rapamycin, primary screen, strain BY4716, OD600, 96 h (AID 1091). Note: test concentration not given here. To be noted: higher = more signal, called active from +8 up or from −8 down.
With `C=CCOC(=O)[C@H]1[C@@H]2C(=O)O[C@@H](c3ccccc3)[C@@H](c3ccccc3)N2[C@@H](c2ccc(OCCOC(=O)[C@H]3C[C@H]4C(=O)N5CCC[C@H]5C(=O)N4[C@H]3c3ccc(O)cc3)cc2)[C@]12C(=O)Nc1ccccc12`, the z-score is 3.27.

On to `COCCCN1C(=O)[C@@]2(c3ccc([N+](=O)[O-])cc3)CC(=O)N(C3CCCCC3)[C@@H]2c2ccc(CO)cc21`, for which the z-score was -1.35. As to `CN(C)CCCCCCNC(=O)[C@@H]1C[C@@H]2C(=O)N[C@@H](CCCCN)C(=O)N2[C@@H]1c1cccc(OCCO)c1`, the z-score is -1.3. Next, `CC(C)c1ccc(NN2C(C(O)C(c3ccccc3)c3ccccc3)C=CC3C(=O)N(c4ccccc4)C(=O)C32)cc1` (stereo not given): 1.04. Next, `C=C(CCCC)C(=O)CC[C@@H](OC(=O)c1cccnc1)c1ccc(CO)o1`: 0.275. Next, `O=C(NCc1ccccc1)[C@@]1(Cc2ccccc2)N=C(c2ccc(OCCCO)cc2)O[C@H]1c1ccccc1`: 23.2 (active); `COCCOC(=O)N1C(=O)[C@@]2(c3cc(C#Cc4ccc(OC)cc4)ccc31)[C@H](c1ccccc1OCCO)N1[C@H](c3ccccc3)[C@H](c3ccccc3)OC(=O)[C@H]1[C@@H]2C(=O)N1CCN(c2ncccn2)CC1`: 7.23; `O=C1NC(=O)C2C1C=CC(C(O)Cc1ccccc1)N2Nc1ccc(Cl)cc1Cl` (stereo not given): -0.125.

`CCCCN1CC=CC23O[C@@H]4/C=C\CCC(C)OC(=O)C4[C@H]2C(=O)N(CCCCCO)[C@@H]3C1=O` (stereo not given in full): the z-score is -0.868. `O=C1[C@H]2C=C(Br)[C@H](C[C@@H]2c2ccccc2)[C@@]12CO2`: the z-score was -0.973. For `CN1C(=O)C2C=CC(C(O)c3cccs3)N(Nc3ccccc3)C2C1=O` (stereo not given), the z-score is 0.662. Next, `COCCOC(=O)N1C(=O)[C@@]2(c3cc(C#CCCO)ccc31)[C@H](C(=O)Nc1nc3ccccc3s1)[C@H]1C(=O)O[C@H](c3ccccc3)[C@H](c3ccccc3)N1[C@@H]2c1ccc(OCCO)cc1`: 2.02; `CC(C)(C)OC(=O)CC[C@@]12N=C(c3ccc(OCCCO)cc3)O[C@@H]1c1ccccc1N(CCS(=O)(=O)c1ccccc1)C2=O`: 0.0825; `COC(=O)[C@@]1(Cc2ccccc2)[C@H]2c3cc(C(=O)N4CCCC4)n(Cc4nc5ccccc5[nH]4)c3C[C@H]2CN1C(=O)c1ccccc1`: 1.63. Next, `O=C1OCCC/C=C\[C@H]2OC34C=CCN(Cn5nnc6ccccc65)C(=O)[C@H]3N(CCO)C(=O)[C@@H]4C12` (stereo not given in full): -0.277; `COc1cc2c(cc1O)C(C1CC1)N(Cc1cc3c(cc1Br)OCO3)CC2` (stereo not given): -0.24. The result for `COCCOC(=O)N1C(=O)[C@@]2(c3cc(C#CC4=CCCCC4)ccc31)[C@H](C(=O)N1CCc3cc(OC)c(OC)cc3C1)[C@H]1C(=O)O[C@H](c3ccccc3)[C@H](c3ccccc3)N1[C@@H]2c1ccc(OCCO)cc1` reads 3.16; that for `Cc1ccc(S[C@]2(C(=O)NC(C)C)CC(=O)N(Cc3ccccc3Cl)[C@@H]2c2ccc(CO)cc2I)cc1`, 0.239.

Regarding `COCCOC(=O)N1C(=O)[C@@]2(c3cc(C#CC4=CCCCC4)ccc31)[C@H](C(N)=O)[C@H]1C(=O)O[C@H](c3ccccc3)[C@H](c3ccccc3)N1[C@@H]2c1ccc(OCCO)cc1`, the z-score is 3.59. On to `O=C1C2C=CC(C(O)C(c3ccccc3)c3ccccc3)N(n3cnnc3)C2C(=O)N1Cc1ccccc1` (stereo not given), for which the z-score was -0.771. The result for `CC(C)(C)OC(=O)CC[C@@]1(C(=O)NCCN2CCOCC2)N=C(c2ccc(OCCCO)cc2)O[C@@H]1c1ccccc1N=[N+]=[N-]` reads -0.336. The result for `CN(C)C(=O)[C@@]1(Cc2ccccc2)N=C(c2ccc(OCCCO)cc2)O[C@H]1c1ccccc1N=[N+]=[N-]` reads 4.73; that for `Cc1ccc(S[C@]2(C(=O)NCC(F)(F)F)CC(=O)N(C(C)C)[C@@H]2c2ccc(CO)cc2I)cc1`, 2.23; that for `CCOc1cc(C(O)C2C=CC3C(=O)N(c4ccccc4)C(=O)C3N2Nc2ccccc2)ccc1O` (stereo not given), 1.2.

As to `C=CCNC(=O)[C@H]1[C@@H]2C(=O)O[C@@H](c3ccccc3)[C@@H](c3ccccc3)N2[C@@H](c2ccc(OCCO)cc2)[C@]12C(=O)N(C(=O)OCCOC)c1ccccc12`, the z-score was 4.62.
